# Measured values as given in PubChem BioAssay.
# Calls of active or inactive are those of the source.
# Assay: basal 3T3-L1 adipocyte mitochondrial potential changes, profiling panel, cell-based, JC-1 fluorescence, 3T3-L1 adipocytes, 24 h, 100 nL compound (AID 1168)
# Conditions: JC-1 mitochondrial fluorescence, higher = more signal, called active from +8 up or from −8 down
# Also: test concentration not given here.
row,SMILES,z-score
1,CCC(CC)C(O)C1C=CC2C(=O)N(C)C(=O)C2N1N1CCCCC1 (stereo not given),-0.115 (inactive)
2,COc1cc2c(cc1O)C(c1ccc(CN3CCCC3)cc1)N(Cc1ccc([N+](=O)[O-])o1)CC2 (stereo not given),-2.19 (inactive)
3,COc1cc(OC)c(C(O)C2C=CC3C(=O)N(c4ccccc4)C(=O)C3N2Nc2ccccc2F)cc1Br (stereo not given),-1.17 (inactive)
4,NC(=O)N1C(=O)C2C(C1=O)C1C=C(CCCO)C2C(c2ccc(CN3CCCC3)cc2)N1Cc1cccc(OC(F)(F)F)c1 (stereo not given),-0.348 (inactive)
5,CC(C)C[C@H]1NC(=O)[C@@]23C(=O)N[C@@H](Cc4ccccc4)C2[C@H](C)[C@@]2(C)O[C@H]2C3/C=C/C/C=C\CNC(=O)[C@@H]2CCCN2C1=O (stereo not given in full),0.244 (inactive)
6,COC(=O)[C@@]1(Cc2ccc(F)cc2)[C@H]2c3cc(C(=O)N(C)C)n(CCn4cc([N+](=O)[O-])nc4C)c3C[C@H]2CN1C(=O)c1ccccc1,-0.596 (inactive)
7,C=CC[C@]1(C(=O)NCCCOC)N=C(c2ccc(OCCCO)cc2)O[C@H]1c1ccccc1,0.171 (inactive)
8,COCCOC(=O)N1C(=O)[C@@]2(c3cc(C#CC4=CCCCC4)ccc31)[C@H](c1ccccc1OCCO)N1[C@H](c3ccccc3)[C@H](c3ccccc3)OC(=O)[C@H]1[C@@H]2C(N)=O,0.686 (inactive)
9,CC(C)C[C@@H]1NC(=O)[C@@]23C(=O)N[C@@H](Cc4ccccc4)C2[C@H](C)[C@@]2(C)O[C@H]2C3/C=C/C/C=C\CNC(=O)[C@@H](CC(C)C)NC1=O (stereo not given in full),-0.618 (inactive)

# Assay: basal RPMI8226 mitochondrial membrane potential changes, profiling panel, cell-based, JC-1 fluorescence, 24 h, 100 nL compound (AID 1169)
# Conditions: RPMI8226 myeloma, JC-1 mitochondrial potential fluorescence, higher = more signal
row,SMILES,z-score
1,CN1C(=O)[C@]2(CCC(=O)OC(C)(C)C)N=C(c3ccc(OCCCO)cc3)O[C@@H]2c2ccccc21,-0.931
2,CC(c1ccccc1)C(O)C1C=CC2C(=O)N(c3ccccc3)C(=O)C2N1Nc1ccc(C#N)cc1 (stereo not given),-0.0416
3,COCCOC(=O)N1C(=O)[C@@]2(c3cc(C#CCCO)ccc31)[C@H](C(=O)N1CCN(c3ncccn3)CC1)[C@H]1C(=O)O[C@H](c3ccccc3)[C@H](c3ccccc3)N1[C@@H]2c1ccc(O)cc1,-0.614
4,C#CCN(C/C=C/c1ccccc1)[C@H](CO[Si](C)(C)C(C)(C)C)c1ccccc1,-0.352
5,NCCCC[C@@H]1NC(=O)[C@H]2C[C@@H](C(=O)O)[C@@H](c3cccc(OCCO)c3)N2C1=O,-0.392
6,[N-]=[N+]=NCc1ccccc1C[C@]1(C(=O)N2CCCCC2)N=C(c2ccc(OCCCO)cc2)O[C@H]1c1ccccc1,-1.14
7,CCCCC(=C=CC[C@H](O)c1ccc(OCCO)cc1)C[C@H](O)c1ccccn1,-0.485
8,CN(C)C(=O)[C@@]1(CCS(=O)(=O)c2ccccc2)N=C(c2ccc(OCCCO)cc2)O[C@H]1c1ccccc1N=[N+]=[N-],-1.32
9,[N-]=[N+]=NCc1ccccc1[C@@H]1OC(c2ccc(OCCCO)cc2)=N[C@]1(Cc1ccccc1)C(=O)NCc1ccccc1,-0.994
10,O=C(NCCO)C1=C[C@H](Oc2ccccc2I)[C@@H](O)[C@H](NCc2ccc(F)cc2)C1,0.391
11,COc1ccc([Si](C)(C)[C@@H]2[C@@H](CC(=O)N(CCO)Cc3ccccc3)O[C@]3(C(=O)N(Cc4ccc(N5CCC5=O)cc4)c4ccccc43)[C@H]2C)cc1,-0.944
12,O=C1NC(=O)C2C1C=CC(C(O)c1cccc(O)c1)N2Nc1ccc(Cl)cc1Cl (stereo not given),-0.39
13,CC(C)C[C@@H]1NC(=O)C([C@@H](C)OCc2ccccc2)NC(=O)[C@@]23C(=O)N[C@@H](Cc4ccccc4)C2[C@H](C)[C@@]2(C)O[C@H]2C3/C=C/CC/C=C/CNC1=O (stereo not given in full),-0.478
14,COc1ccc([Si](C)(C)[C@H]2[C@H](CCO)O[C@@]3(C(=O)N(Cc4ccc(N5CCOC5=O)cc4)c4ccccc43)[C@@H]2C)cc1,-0.992
15,COc1ccc(CCNC(=O)[C@@]2(Sc3ccc(C)cc3)CC(=O)N(Cc3cc(C(F)(F)F)cc(C(F)(F)F)c3)[C@@H]2c2ccc(CO)cc2)cc1,1.15
16,CCCCC(O)C1C=CC2C(=O)NC(=O)C2N1Nc1ccc(Cl)cc1Cl (stereo not given),-0.64
17,CO[C@H]1O[C@H](CO)[C@@H](OC(=O)Nc2ccc3c(c2)OCO3)[C@@H]2OC(=O)[C@@H](Cc3ccccc3)C/C=C/C[C@H](Cc3ccccc3)C(=O)O[C@@H]12,-0.469
18,CN(C)C(=O)[C@]1(Cc2ccccc2CN=[N+]=[N-])N=C(c2ccc(OCCCO)cc2)O[C@@H]1c1ccccc1N=[N+]=[N-],-0.997

row,SMILES,z-score
1,O=C1OCCC=C[C@H]2OC34C=CCN(CCN5CCOCC5)C(=O)[C@H]3N(CCCO)C(=O)[C@@H]4C12 (stereo not given in full),0.398
2,C=CCNC(=O)[C@@H]1[C@H]2C(=O)O[C@H](c3ccccc3)[C@H](c3ccccc3)N2[C@H](c2ccccc2OCCO)[C@@]12C(=O)N(C(=O)OCCOC)c1ccc(C#CCCO)cc12,-0.868
3,C=CCC(OC(C)=O)[C@@H]1[C@@H](N(Cc2cccc3ccccc23)C(=O)c2cccc3ccccc23)c2cc(OCCCO)ccc2N1C(=O)Cc1ccc2ccccc2c1 (stereo not given in full),0.00587
4,C=C(COC)/C(=C/C[C@@H](OC(C)=O)c1ccccc1OCCO)c1cc(C(=O)OC)ccc1OC,-0.338
5,COCC(=C=CC[C@@H](O)c1cccc(OCCO)c1)C[C@@H](O)COCc1ccccc1,0.539
6,CCCCC=C[C@@H](NC(=O)c1ccc(C(F)(F)F)cc1)c1ccccc1,-0.169
7,COC(=O)[C@]1(CO)N=C(c2ccc(OCCCO)cc2)O[C@@H]1c1ccccc1CN=[N+]=[N-],0.00663
8,COC(=O)[C@@]1(Cc2ccc(OC)cc2)[C@H]2c3cc(C(=O)N4CCCC4)n(CCc4ccc(OC)c(Br)c4)c3C[C@H]2CN1C(=O)c1ccccc1,-0.767
9,COCCOC(=O)N1C(=O)[C@@]2(c3cc(C#CCC(C(=O)OC)C(=O)OC)ccc31)[C@H](C(=O)N1CCc3cc(OC)c(OC)cc3C1)[C@H]1C(=O)O[C@H](c3ccccc3)[C@H](c3ccccc3)N1[C@@H]2c1ccc(O)cc1,0.109
10,CCC(CC)C(O)C1C=CC2C(=O)N(C)C(=O)C2N1N1CCCCC1 (stereo not given),0.153
11,COc1cc2c(cc1O)C(c1ccc(CN3CCCC3)cc1)N(Cc1ccc([N+](=O)[O-])o1)CC2 (stereo not given),0.733
12,COc1cc(OC)c(C(O)C2C=CC3C(=O)N(c4ccccc4)C(=O)C3N2Nc2ccccc2F)cc1Br (stereo not given),0.26
13,NC(=O)N1C(=O)C2C(C1=O)C1C=C(CCCO)C2C(c2ccc(CN3CCCC3)cc2)N1Cc1cccc(OC(F)(F)F)c1 (stereo not given),0.708
14,CC(C)C[C@H]1NC(=O)[C@@]23C(=O)N[C@@H](Cc4ccccc4)C2[C@H](C)[C@@]2(C)O[C@H]2C3/C=C/C/C=C\CNC(=O)[C@@H]2CCCN2C1=O (stereo not given in full),0.868
15,COC(=O)[C@@]1(Cc2ccc(F)cc2)[C@H]2c3cc(C(=O)N(C)C)n(CCn4cc([N+](=O)[O-])nc4C)c3C[C@H]2CN1C(=O)c1ccccc1,0.0282
16,C=CC[C@]1(C(=O)NCCCOC)N=C(c2ccc(OCCCO)cc2)O[C@H]1c1ccccc1,-0.446
17,COCCOC(=O)N1C(=O)[C@@]2(c3cc(C#CC4=CCCCC4)ccc31)[C@H](c1ccccc1OCCO)N1[C@H](c3ccccc3)[C@H](c3ccccc3)OC(=O)[C@H]1[C@@H]2C(N)=O,-0.96
18,CC(C)C[C@@H]1NC(=O)[C@@]23C(=O)N[C@@H](Cc4ccccc4)C2[C@H](C)[C@@]2(C)O[C@H]2C3/C=C/C/C=C\CNC(=O)[C@@H](CC(C)C)NC1=O (stereo not given in full),-0.955
